JMJD2A Tudor inh – qHTS Assay for Inhibitors of JMJD2A-Tudor Domain; AlphaScreen JMJD2A-Tudor / H3K4me3 peptide binding; Potency, µM (highest dose often 114 µM), without a hit: at the highest dose activity change, negative = inhibition, most hits filed as inhibitors; 390,000 compounds, 4.4% hits; AID 504339, 2011; further: on the % scale 0 is the no-effect control and ±100 the full control effect; nearly all actives have a fitted effect of over 50% in size
HP1b chromo inh – HTS for Inhibitors of HP1-beta Chromodomain Interactions with Methylated Histone Tails. Potency, µM (doses to about 114 µM), inactives show at the highest dose activity change, negative = inhibition, hits mostly inhibitors. AlphaScreen HP1-beta / biotin-H3K9me3 peptide binding. 390,000 compounds, 0.56% hits. Chromobox protein homolog 1 (Homo sapiens), P83916; further: nearly all actives have a fitted effect of over 70% in size
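AlphaScreen: HP1-beta (50 nM) preformed 30 min with biotin-H3(1-18)K9me3 peptide (50 nM) in PBS pH 7.4, 0.01% Tween-20. Compound added for 30 min at RT, then streptavidin donor/nickel chelate acceptor beads (10 ug/mL) for 30 min.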
GLS inhibitor – qHTS for Inhibitors of Glutaminase (GLS) | Glutaminase kidney isoform, mitochondrial (Homo sapiens), O94925 | GLS enzymatic activity, qHTS titration | Potency, µM (doses to about 45.5 µM), for inactives: at the top dose activity change, negative = inhibition, hits mostly inhibitors | 410,000 compounds, 0.21% hits | AID 624170, 2012; further: on the % scale 0 is the no-effect control and ±100 the full control effect
Target sequence (O94925 whole entry, looked up, canonical isoform): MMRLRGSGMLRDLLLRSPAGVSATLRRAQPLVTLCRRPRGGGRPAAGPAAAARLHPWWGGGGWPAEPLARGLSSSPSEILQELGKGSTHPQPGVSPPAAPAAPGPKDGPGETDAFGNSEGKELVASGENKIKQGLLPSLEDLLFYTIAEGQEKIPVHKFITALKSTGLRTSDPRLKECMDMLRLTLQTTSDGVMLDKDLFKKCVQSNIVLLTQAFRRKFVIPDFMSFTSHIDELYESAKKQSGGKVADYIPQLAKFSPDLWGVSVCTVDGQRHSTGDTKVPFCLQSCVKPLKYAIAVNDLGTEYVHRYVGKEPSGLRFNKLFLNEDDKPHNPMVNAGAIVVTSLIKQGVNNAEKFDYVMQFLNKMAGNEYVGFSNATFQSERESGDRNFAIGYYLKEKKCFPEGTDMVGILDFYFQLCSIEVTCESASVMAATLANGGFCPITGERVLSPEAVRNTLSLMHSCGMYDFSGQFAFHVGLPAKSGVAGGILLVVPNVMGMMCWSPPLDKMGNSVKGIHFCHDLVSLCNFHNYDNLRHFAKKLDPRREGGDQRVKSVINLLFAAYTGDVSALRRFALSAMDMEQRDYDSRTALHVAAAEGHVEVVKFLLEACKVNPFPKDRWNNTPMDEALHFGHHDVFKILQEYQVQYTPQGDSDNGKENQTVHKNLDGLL
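Read-out is an Amplex red fluorescence increase coupled through glutamate oxidase and HRP, measured before and after 30 min room-temperature incubation. hKGA is in 45 mM KH2PO4 (pH 8.2) with 0.02% Tween-20; glutamine added as 1mM solution.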
G9a block – qHTS Assay for Inhibitors of Histone Lysine Methyltransferase G9a; G9a H3K9 monomethylation, AlphaScreen, 2 h; 350,000 compounds, 8.8% hits; Potency, µM (titrated, usually from 102 µM), inactives show at the top dose activity, negative = inhibition, usual class: inhibitors; further: on the % scale 0 is the no-effect control and ±100 the full control effect; nearly all actives have a fitted effect of over 75% in size
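AlphaScreen detection with an anti-monomethyl H3K9 antibody quantified product after a 2 h room-temperature reaction containing 500 nM biotinylated H3K9 peptide, 20 µM SAM and 20 nM enzyme, which had been preincubated 15 min with compound.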
BAZ2B inh – qHTS Assay for Inhibitors of BAZ2B. AlphaScreen BAZ2B-H3K14Ac peptide displacement. Potency, µM (series often up to 114 µM), for the others: at the highest dose activity change, negative = inhibition, actives largely listed as inhibitors. 360,000 compounds, 4.4% hits; further: on the % scale 0 is the no-effect control and ±100 the full control effect; nearly all actives have a fitted effect of over 60% in size
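BAZ2B 50 nM plus b-H3(5-23)K14Ac 50 nM, PBS pH 7.4/0.01% Tween-20, 30 min RT; compound added (max 110 uM), 30 min RT; streptavidin donor/Ni-chelate acceptor beads 10 ug/mL final, 20 min dark; AlphaScreen read.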
Numbers without * were called inactive; ? = inconclusive; nt = no result shown; ! = not confirmed by another sample; [ ] = remark or other dose. The list is not random: actives were taken first. Their share in the collection is about 10%. The call rests on the fitted dose curve; in most records, active means well fitted curve in the direction sought with a large enough effect; inconclusive means small, poorly fitted or top-dose-only effect, or another doubt; inactive means no such curve, though single readings can be large; an effect the other way counts as inactive or inconclusive. Potency means the concentration at half of the fitted maximal effect.

SMILES | JMJD2A Tudor inh | HP1b chromo inh | GLS inhibitor | G9a block | BAZ2B inh
COc1ccc(C2/C(=C(\O)c3ccc4c(c3)OCCO4)C(=O)C(=O)N2CCCn2ccnc2)cc1 (stereo unspecified) | -43% | -3% | 6% | ? | ?
COCCSc1ccccc1C(=O)NCc1ccc(S(N)(=O)=O)cc1 | -18% | 9% | 2% | 45µM* | 37%
Cc1cc2c(s1)c1cnn(Cc3c(F)cc(F)cc3F)c(=O)c1n2C | -19% | nt | nt | nt | nt
CNC(=S)/N=C(/Nc1ccccc1)c1ccccc1 | -18% | 23% | -20% | 7.9µM* | ?
Cc1oc2ncn(C)c(=O)c2c1C(=O)NCc1ccccc1 | -14% | 0% | ? | -7%[59 µM] | 7%[57.1 µM]
CCOc1ccccc1N1CC(C(=O)NCCc2ccc(S(N)(=O)=O)cc2)CC1=O (stereo unspecified) | -7% | 22% | -10% | 27%[59 µM] | 12%
Cc1csc(SCC(=O)Nc2cc([N+](=O)[O-])ccc2F)n1 | -20% | 27% | 6% | 32%[12.7 µM] | 3%
CN(C)C(=O)CN(C)S(=O)(=O)c1ccc(Cl)cc1 | -11% | 63% | 1% | -7%[12.7 µM] | 6%
COc1ccc(Nc2ncc(C(=O)N3CCN(c4ccc(F)cc4)CC3)c3ccccc23)cc1 | -25% | 21% | 3% | -7%[59 µM] | -14%
FC(F)(F)Oc1ccc(NC(=S)NCCCN2CCOCC2)cc1 | -14% | -1% | 1% | 50µM* | -19%
N[C@@H](C(=O)N[C@@H]1C(=O)N2C(C(=O)O)=C(CSc3cn[nH]n3)CS[C@H]12)c1ccc(O)cc1 | nt | nt | 6.3µM* | nt | nt
C#CCOCCOCCOCCNc1nc(N2CCN(C(=O)[C@H](CCC(=O)O)n3cc(C(N)Cc4ccc(O)cc4)nn3)CC2)nc(N2CCN(C(=O)[C@H](CCCCN)n3cc(C(N)[C@H](C)CC)nn3)CC2)n1 (stereo partly specified) | nt | nt | nt | 15%[12.7 µM] | 79µM*
OC[C@@H]1CN(Cc2cccnc2)C[C@H](n2cnc3c(N4CCN(c5ccccc5)CC4)ncnc32)O1 | nt | nt | 25% | nt | nt
CCN(CC)S(=O)(=O)c1nnc(NC(=O)c2ccc(Br)cc2)s1 | -27% | 17% | 1% | -20%[59 µM] | -31%
CCOC(=O)c1cc(=O)n(-c2ccc(Cl)cc2C)[nH]1 | -16% | 18% | -6% | 13µM* | -29%
CCOC(=O)C(C)Sc1nc2c(c(=O)[nH]c(=O)n2C)n1Cc1ccc(Cl)cc1 (stereo unspecified) | -17% | -24% | ? | 11µM* | -2%
COc1c(C)cc(C(O)c2ncc(-c3ccc4ccccc4c3)[nH]2)cc1C (stereo unspecified) | nt | nt | -6% | nt | nt
NC(=O)COc1cccc2cccnc12 | 5% | 22% | -8% | 45µM* | 0%
Cc1ccc(C(C)C)cc1OCC(=O)Nc1ccc(N2CCCCC2)cc1 | ? | ? | -2% | 16µM* | 28µM*
CNC(=S)N/N=C/c1cn(CCOc2cccc(OC)c2)c2ccccc12 | ? | ? | ? | 45µM* | ?
COc1cc(CCC(=O)OCC(=O)Nc2ccc(C)cc2Cl)cc(OC)c1OC | -1% | 1% | -6% | -10% | -1%
CC1CCN(S(=O)(=O)c2ccc3nc(NCc4ccc(N(C)C)cc4)ccc3c2)CC1 | 14µM* | ? | 4% | 10µM* | 35µM*
OC1c2cc(Cl)cc(Cl)c2N=C2CCCN21 (stereo unspecified) | nt | nt | 13% | nt | nt
Cc1cc(/C=N/n2c(COc3ccccc3C)nc3ccccc3c2=O)c(O)c([N+](=O)[O-])c1 | 25µM* | ? | 32% | ? | ?
CCc1ccc(NS(=O)(=O)c2ccc3[nH]cc(C(=O)N4CCc5ccccc54)c(=O)c3c2)cc1 | ? | ? | -3% | 50µM* | ?
SMILES | JMJD2A Tudor inh | HP1b chromo inh | GLS inhibitor | G9a block | BAZ2B inh
COc1cccc(C(=O)NC(=S)Nc2ccc3oc(=O)ccc3c2)c1 | -26% | 17% | -6% | 40µM* | 3%
CN(C)CCCN(C(=O)COc1ccccc1)c1nc2cc3c(cc2s1)OCCO3 | -19% | 11%[57 µM] | 12% | nt | -17%
COc1ccc(OCC(=O)NC(CC(=O)O)c2ccc(OC)c(OC)c2)cc1 (stereo unspecified) | -13% | 5% | -3% | -44% | nt
CCNC(=O)C1CCCN(C(=O)c2cccc(C(F)(F)F)c2)CC1 (stereo unspecified) | nt | nt | 2% | nt | nt
CC1(Cc2ccccc2F)C(=O)Nc2c(Cl)ccc(Cl)c21 (stereo unspecified) | nt | nt | 8% | nt | nt
COCc1nc2ccccc2n1Cc1ccc(C(C)(C)C)cc1 | -4% | 42% | 1% | 6%[59 µM] | 8%
Cc1c(C)c(C)c(CN2CCSCC2)c(C)c1C | 1% | 38% | 1% | 2% | -11%
CCN(CCO)C1CC(=O)N(c2ccccc2C)C1=O (stereo unspecified) | 40µM* | 26% | -28% | 4µM* | -4%
COc1cccc2c1Oc1ncccc1N(C(=O)CCC(=O)NCCC(C)C)C2 | 6% | 48% | -7% | -3%[59 µM] | 10%[57.1 µM]
Cc1cc(C)cc(NC(=O)c2nccnc2C(=O)O)c1 | 79µM* | 6% | 1% | 25µM* | ?
O=C(Cc1ccc(NC(=O)N2CCCCc3ccccc32)cc1)Nc1ccccc1Br | -18% | 26% | 3% | -1%[59 µM] | -22%
O=C(Nc1ccc(NC(=S)NC(=O)c2ccco2)cc1)c1ccc(Br)cc1 | nt | nt | -2% | nt | nt
CCN(CC)S(=O)(=O)c1cccc(-c2n[nH]c(=S)n2/N=C/c2ccc(OC)cc2)c1 | ? | -13% | -22% | ? | -4%
COc1ccc(/C=C2\SC(=S)N(CC(=O)N3CCN(C)CC3)C2=O)cc1 | -27% | -9% | 9% | -22% | -30%
COc1ccc(/C=C2\CCc3ccccc3C2=O)cc1OC | -26% | 3% | -5% | ? | -32%
O=Cc1c(NCCc2ccc(F)cc2)c2ccccc2[nH]c1=O | -16% | 22% | -5% | -1% | 10%
CCOC(=O)c1c(C)c(-c2ccccc2)n(CC(=O)Nc2cccc(C)c2C)c1C | -16% | 22% | 5% | 1%[59 µM] | -3%
Cc1cccc(NC(=S)NNC(=S)NCc2ccccc2)c1 | ? | -25% | 34% | 0.71µM* | -2%
NNCCc1ccccc1 | 79µM* | 20% | 18% | 19µM*! | -17%
COc1ccc(C2SCCN2C(=S)Nc2ccc(F)cc2)cc1 (stereo unspecified) | 3%[57.1 µM] | -14% | -5% | 40µM* | 5%
CCC1=C(c2ccc(OC)cc2)CCC(C(=O)O)C1C (stereo unspecified) | -1% | 43% | 11% | nt | nt
C/C=C/Cn1c(SCc2ccc(C)cc2)nc2c1c(=O)[nH]c(=O)n2C | -20% | -13% | 1% | 25µM* | -5%
Nc1ccc(C(=O)Nc2ccccc2C(=O)O)cc1 | -8% | 13% | 6% | 40µM* | -35%
